Measurements as given in PubChem BioAssay AID504545 (Broad Institute, 2011).
Entries with a potency or affinity are not part of this list. Results filed as inconclusive are left out. How the calls were made is not given here.

The compounds below were run against Cyclin-dependent kinase 5 activator 1 (Homo sapiens) + Cyclin-dependent kinase 5 (Homo sapiens) (UniProt Q15078+Q00535) (assay: CDK5/p35 kinase inhibitors, dose response, biochemical, cherry-picked samples, set 2 (AID 504545)). Settings: biochemical plate reader; series mostly up to 30 µM; activity change, negative = inhibition: at the top concentration.
Chain of Cyclin-dependent kinase 5 activator 1 (Homo sapiens) + Cyclin-dependent kinase 5 (Homo sapiens) (Q00535 whole entry, looked up): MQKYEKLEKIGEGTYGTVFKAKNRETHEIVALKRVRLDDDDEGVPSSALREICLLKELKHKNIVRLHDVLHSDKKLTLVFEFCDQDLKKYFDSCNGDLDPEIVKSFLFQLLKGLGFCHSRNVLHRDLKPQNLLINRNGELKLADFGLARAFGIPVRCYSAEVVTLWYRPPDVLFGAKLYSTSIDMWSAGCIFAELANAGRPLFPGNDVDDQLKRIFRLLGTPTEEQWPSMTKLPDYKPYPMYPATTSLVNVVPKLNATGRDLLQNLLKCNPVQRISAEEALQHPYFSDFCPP
Chain of Cyclin-dependent kinase 5 activator 1 (Homo sapiens) + Cyclin-dependent kinase 5 (Homo sapiens) (Q15078 whole entry, looked up): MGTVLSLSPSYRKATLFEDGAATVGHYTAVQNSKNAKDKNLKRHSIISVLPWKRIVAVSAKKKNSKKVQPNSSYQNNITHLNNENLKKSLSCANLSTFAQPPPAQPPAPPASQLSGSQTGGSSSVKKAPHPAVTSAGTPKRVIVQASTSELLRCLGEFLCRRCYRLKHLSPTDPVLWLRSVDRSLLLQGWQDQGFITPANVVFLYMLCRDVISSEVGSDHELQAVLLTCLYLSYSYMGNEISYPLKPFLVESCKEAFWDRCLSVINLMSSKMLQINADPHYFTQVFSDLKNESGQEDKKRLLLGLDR

Activity change, negative = inhibition, inactive:
Clc1cncc(Cl)c1N/N=C/c1ccccc1 8.75%
CCc1cc(C(=O)c2ccc(OC)cc2)c(N)s1 13%
O=C(NNC(=O)c1ccccn1)c1ccc(OC(F)F)cc1 4.47%
CCOc1cc(C(=O)N2CCN(c3ccccn3)CC2)cc(OCC)c1OCC 3.8%
Cc1nn(-c2ccccn2)c2c1C(=O)CC(C)(C)C2Br (centres undefined) 5.29%
CC(C)=CCNc1ncnc2c1c(C#N)cn2C1OC(CO)C(O)C1O (centres undefined) -10.9%
O=C(O)c1ccc(N/N=C/c2ccc(C(F)(F)F)cc2)cc1 -7.66%
CC(C)[C@H](CO)N(Cc1cccc(F)c1)c1nc(Nc2cccc(Cl)c2)c2ncn(C(C)C)c2n1 -8.3%
CCNc1nc(Nc2ccc(C)c(Cl)c2)c2cnn(C)c2n1 10.2%
C=CC(=O)Nc1ccc(Nc2ccnc(Nc3ccc(N4CCN(C)CC4)cc3)n2)cc1 14.6%
COc1ccc(Nc2nccc(-c3ccc([N+](=O)[O-])cc3)n2)cc1 -9.28%
COc1ccc2oc(C(=O)NCCC(C)C)c(C)c2c1 15.4%
COc1cc(OC)c(C(=O)N2CCN(c3ccccn3)CC2)cc1OC 4.37%
O=C(O)CCC(=O)NCCn1c(-c2ccccc2)csc1=Nc1ccccc1 -2.41%
O=C(NNC(=O)c1ccco1)c1ccccc1 1.86%
CC(C)(C)N=Cc1c(O)ccc2oc3c(c12)CCCC3 -1.17%
Clc1ccc(N/N=C/c2ccncc2)cc1Cl -9.21%
Clc1cnc(N/N=C/c2ccncc2)c(Cl)c1 -12.7%
CC(C)n1cnc2c(NCc3ccc(S(N)(=O)=O)cc3)nc(NCc3ccc(S(N)(=O)=O)cc3)nc21 -18.7%
